From PMC7862700, “An all-to-all approach to the identification of sequence-specific readers for epigenetic DNA modifications on cytosine” come the findings set out here.

What all share (assay): DAPPL (digital affinity profiling via proximity ligation, sequencing); 10 mM Tris-HCl pH 7.5, 50 mM NaCl, 1 mM DTT, 4% glycerol, room temperature, 30 min; GST-TFs on glutathione beads, 16-mer random dsDNA library, 0.1% formaldehyde crosslink after washing; high values mean tight binding
Test [1] deals with T1, FLI1 (Homo sapiens, UniProt Q01543 1-452).
T1 sequence: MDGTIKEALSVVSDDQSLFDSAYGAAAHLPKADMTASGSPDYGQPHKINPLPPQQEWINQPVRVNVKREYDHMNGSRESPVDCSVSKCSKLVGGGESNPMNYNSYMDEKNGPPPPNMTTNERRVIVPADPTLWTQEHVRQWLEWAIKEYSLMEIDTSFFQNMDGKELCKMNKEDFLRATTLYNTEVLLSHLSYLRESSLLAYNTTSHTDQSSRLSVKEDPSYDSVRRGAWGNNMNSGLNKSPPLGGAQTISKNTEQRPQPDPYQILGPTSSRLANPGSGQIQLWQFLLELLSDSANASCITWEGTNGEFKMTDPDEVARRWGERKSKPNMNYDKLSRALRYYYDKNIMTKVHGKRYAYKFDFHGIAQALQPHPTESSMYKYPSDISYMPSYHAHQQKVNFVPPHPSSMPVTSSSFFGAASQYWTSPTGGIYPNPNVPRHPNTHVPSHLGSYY
Particulars: protein: recombinant; tags: N-terminal GST; dsDNA, one strand shown. The method, boiled down:
(§1)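 Each value of binding signal is a hexamer's read frequency for a factor divided by the same hexamer's frequency in the tag-only sample. Barcoded, bead-captured GST fusions of human transcription factors made in yeast were pooled with that sample and incubated with 200 nmole of a random double-stranded 16-mer DNA library in Tris/NaCl/DTT/glycerol buffer at room temperature for 30 min. Washing, 0.1% formaldehyde crosslinking, proximity ligation, PCR and Illumina NextSeq500 sequencing followed.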

Test [2] concerns the target T2, ELK1 (Homo sapiens, UniProt P19419 1-428).
T2 sequence: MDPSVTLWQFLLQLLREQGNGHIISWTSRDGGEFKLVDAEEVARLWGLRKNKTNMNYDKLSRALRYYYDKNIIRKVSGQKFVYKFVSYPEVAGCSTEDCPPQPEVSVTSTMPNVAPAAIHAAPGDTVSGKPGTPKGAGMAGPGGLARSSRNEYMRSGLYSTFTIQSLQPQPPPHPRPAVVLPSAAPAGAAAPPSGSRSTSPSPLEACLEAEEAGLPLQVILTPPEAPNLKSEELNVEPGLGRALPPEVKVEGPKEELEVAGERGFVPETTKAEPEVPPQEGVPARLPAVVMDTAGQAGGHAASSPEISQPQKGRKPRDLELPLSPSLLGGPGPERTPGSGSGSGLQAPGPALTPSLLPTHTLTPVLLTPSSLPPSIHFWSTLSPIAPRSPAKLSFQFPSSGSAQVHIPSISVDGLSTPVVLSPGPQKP
Particulars: protein: recombinant; tags: N-terminal GST; dsDNA, one strand shown. The method in brief:
as §1

The target in test [3] is T3, GABPA (Homo sapiens, UniProt Q06546 1-454).
T3 sequence: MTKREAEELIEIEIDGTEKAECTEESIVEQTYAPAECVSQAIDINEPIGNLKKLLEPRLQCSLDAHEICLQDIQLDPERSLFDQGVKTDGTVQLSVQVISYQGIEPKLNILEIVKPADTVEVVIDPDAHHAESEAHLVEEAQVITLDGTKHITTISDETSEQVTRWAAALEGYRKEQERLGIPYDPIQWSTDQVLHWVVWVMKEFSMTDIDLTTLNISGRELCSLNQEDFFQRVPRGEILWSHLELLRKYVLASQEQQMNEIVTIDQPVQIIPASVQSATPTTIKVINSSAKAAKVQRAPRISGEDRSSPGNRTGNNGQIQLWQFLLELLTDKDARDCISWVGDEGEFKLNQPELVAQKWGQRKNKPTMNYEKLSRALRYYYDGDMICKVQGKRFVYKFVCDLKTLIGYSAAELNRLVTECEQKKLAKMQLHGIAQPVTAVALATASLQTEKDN
Particulars: protein: recombinant; tags: N-terminal GST; dsDNA, one strand shown. The method, boiled down: as §1

Test [4] addresses ELF1 (Homo sapiens, UniProt P32519 1-619). The settings on record: protein: recombinant; tags: N-terminal GST; dsDNA, one strand shown. The method, boiled down:
as §1

The target in test [5] is T4, EHF (Homo sapiens, UniProt Q9NZC4 1-300).
T4 sequence: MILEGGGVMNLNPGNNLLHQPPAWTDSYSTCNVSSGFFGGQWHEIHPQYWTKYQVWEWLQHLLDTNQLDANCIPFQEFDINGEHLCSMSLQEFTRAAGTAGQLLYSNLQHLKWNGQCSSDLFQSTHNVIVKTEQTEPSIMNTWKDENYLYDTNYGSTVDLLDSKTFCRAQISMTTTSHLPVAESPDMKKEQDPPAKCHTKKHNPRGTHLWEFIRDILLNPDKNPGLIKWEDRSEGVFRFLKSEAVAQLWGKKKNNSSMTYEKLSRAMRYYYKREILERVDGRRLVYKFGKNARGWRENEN
Particulars: protein: recombinant; tags: N-terminal GST; dsDNA, one strand shown. The method, boiled down: as §1

For test [6], the target named is SPI1 (Homo sapiens, UniProt P17947 1-270). The settings on record: protein: recombinant; tags: N-terminal GST; dsDNA, one strand shown. The method, boiled down: as §1
The target of test [7] is SPIB (Homo sapiens, UniProt Q01892 1-262). The settings on record: protein: recombinant; tags: N-terminal GST; dsDNA, one strand shown. The method in brief: as §1
Chain of SPIB (Q01892 whole entry): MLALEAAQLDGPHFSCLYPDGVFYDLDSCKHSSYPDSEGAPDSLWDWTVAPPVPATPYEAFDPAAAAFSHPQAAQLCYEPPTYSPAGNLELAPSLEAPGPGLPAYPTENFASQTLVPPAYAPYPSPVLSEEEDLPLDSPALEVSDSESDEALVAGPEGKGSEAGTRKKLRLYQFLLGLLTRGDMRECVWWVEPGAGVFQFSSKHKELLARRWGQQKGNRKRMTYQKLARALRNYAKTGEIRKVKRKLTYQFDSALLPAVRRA
The target of test [8] is T5, ELK3 (Homo sapiens, UniProt P41970 1-407).
T5 sequence: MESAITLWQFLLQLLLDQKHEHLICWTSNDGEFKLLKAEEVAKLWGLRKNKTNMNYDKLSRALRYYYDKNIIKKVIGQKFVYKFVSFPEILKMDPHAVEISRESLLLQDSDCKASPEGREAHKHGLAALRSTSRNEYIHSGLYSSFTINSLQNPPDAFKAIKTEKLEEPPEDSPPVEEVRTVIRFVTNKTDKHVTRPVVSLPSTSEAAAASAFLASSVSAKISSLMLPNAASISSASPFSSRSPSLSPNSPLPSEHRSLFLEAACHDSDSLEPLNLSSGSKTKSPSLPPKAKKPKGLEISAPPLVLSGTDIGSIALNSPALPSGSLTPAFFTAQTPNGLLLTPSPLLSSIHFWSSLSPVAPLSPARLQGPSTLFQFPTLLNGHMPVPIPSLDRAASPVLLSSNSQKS
Particulars: protein: recombinant; tags: N-terminal GST; dsDNA, one strand shown. The method, boiled down:
as §1

The target of test [9] is ETV5 (Homo sapiens, UniProt P41161 1-510). The settings on record: protein: recombinant; tags: N-terminal GST; dsDNA, one strand shown. The method, boiled down: as §1
Chain of ETV5 (P41161 whole entry): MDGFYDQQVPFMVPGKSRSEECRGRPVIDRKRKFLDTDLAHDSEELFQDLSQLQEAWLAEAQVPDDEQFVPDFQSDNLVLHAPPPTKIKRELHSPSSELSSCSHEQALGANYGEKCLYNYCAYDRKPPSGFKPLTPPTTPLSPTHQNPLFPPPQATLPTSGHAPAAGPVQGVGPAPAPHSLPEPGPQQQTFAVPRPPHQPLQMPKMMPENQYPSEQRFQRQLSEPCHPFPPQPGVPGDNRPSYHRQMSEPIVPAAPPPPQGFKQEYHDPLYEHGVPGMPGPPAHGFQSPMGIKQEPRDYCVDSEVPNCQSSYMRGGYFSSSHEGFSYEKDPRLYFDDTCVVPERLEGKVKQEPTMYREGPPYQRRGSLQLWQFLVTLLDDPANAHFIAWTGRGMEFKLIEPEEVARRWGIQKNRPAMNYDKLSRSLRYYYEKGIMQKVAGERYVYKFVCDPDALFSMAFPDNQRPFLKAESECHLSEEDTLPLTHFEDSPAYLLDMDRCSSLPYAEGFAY
In test [10] the target is HSF1 (Homo sapiens, UniProt Q00613 1-529). The settings on record: protein: recombinant; tags: N-terminal GST; chain copies: 3; dsDNA, one strand shown. The method, boiled down:
as §1

Test [11] deals with ELF4 (Homo sapiens, UniProt Q99607 1-663). The settings on record: protein: recombinant; tags: N-terminal GST; dsDNA, one strand shown. The method in brief: as §1
Chain of ELF4 (Q99607 whole entry): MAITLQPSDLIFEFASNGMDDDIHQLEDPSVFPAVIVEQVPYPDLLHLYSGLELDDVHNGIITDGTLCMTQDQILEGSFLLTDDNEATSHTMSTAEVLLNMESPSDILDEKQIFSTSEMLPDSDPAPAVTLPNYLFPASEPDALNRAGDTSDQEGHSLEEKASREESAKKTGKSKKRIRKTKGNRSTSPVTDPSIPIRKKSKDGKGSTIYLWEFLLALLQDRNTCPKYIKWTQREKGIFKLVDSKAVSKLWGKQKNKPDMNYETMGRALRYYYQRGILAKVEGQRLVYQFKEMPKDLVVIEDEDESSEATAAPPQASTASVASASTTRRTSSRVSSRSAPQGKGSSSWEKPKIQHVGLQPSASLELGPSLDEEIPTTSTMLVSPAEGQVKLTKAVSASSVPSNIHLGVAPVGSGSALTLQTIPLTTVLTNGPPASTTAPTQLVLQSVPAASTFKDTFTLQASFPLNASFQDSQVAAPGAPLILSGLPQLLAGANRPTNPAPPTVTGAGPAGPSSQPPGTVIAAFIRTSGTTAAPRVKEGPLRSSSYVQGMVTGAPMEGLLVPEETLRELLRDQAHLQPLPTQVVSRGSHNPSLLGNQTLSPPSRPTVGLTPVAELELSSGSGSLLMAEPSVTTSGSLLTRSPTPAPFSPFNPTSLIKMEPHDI
Test [12] addresses T6, ELK4 (Homo sapiens, UniProt P28324-2 1-405).
T6 sequence: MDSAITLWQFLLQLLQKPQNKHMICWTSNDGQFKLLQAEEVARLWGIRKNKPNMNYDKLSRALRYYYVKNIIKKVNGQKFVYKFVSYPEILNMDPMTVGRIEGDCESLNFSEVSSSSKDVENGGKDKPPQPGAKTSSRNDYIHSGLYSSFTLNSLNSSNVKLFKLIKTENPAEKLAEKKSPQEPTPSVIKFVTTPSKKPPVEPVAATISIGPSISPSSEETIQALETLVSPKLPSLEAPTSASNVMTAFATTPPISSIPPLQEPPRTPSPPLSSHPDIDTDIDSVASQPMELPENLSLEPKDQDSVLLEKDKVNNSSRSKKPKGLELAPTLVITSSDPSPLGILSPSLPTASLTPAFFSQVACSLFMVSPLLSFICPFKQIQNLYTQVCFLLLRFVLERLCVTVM
Particulars: protein: recombinant; tags: N-terminal GST; dsDNA, one strand shown. The method in brief:
as §1

Test [13] deals with T7, ETV2 (Homo sapiens, UniProt O00321 1-342).
T7 sequence: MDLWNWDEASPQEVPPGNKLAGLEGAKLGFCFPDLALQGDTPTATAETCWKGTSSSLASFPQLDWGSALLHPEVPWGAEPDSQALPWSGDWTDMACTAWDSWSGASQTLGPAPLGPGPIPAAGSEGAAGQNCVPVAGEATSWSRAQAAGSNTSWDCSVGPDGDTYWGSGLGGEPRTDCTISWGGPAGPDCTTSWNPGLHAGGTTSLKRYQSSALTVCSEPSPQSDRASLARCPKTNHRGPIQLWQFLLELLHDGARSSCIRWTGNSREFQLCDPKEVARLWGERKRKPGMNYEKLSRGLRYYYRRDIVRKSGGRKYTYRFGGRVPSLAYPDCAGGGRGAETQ
The settings on record: protein: recombinant; tags: N-terminal GST; dsDNA, one strand shown. The method, boiled down:
as §1

Test [14] deals with T8, ELF3 (Homo sapiens, UniProt P78545 1-371).
T8 sequence: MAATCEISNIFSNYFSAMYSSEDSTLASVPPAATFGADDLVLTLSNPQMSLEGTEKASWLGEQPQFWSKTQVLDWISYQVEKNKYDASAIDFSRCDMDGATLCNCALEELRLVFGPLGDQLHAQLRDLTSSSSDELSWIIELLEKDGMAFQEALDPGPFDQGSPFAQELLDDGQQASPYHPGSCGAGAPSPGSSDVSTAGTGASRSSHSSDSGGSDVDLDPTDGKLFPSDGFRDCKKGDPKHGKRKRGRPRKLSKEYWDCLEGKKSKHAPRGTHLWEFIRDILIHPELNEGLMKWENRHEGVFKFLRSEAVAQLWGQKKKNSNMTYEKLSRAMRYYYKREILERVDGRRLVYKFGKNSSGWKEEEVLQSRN
Particulars: protein: recombinant; tags: N-terminal GST; dsDNA, one strand shown. The method in brief:
as §1

Test [15] has as its target ETV1 (Homo sapiens, UniProt P50549 1-477). The settings on record: protein: recombinant; tags: N-terminal GST; dsDNA, one strand shown. The method in brief: as §1

Chain of HSF1 (Q00613 whole entry): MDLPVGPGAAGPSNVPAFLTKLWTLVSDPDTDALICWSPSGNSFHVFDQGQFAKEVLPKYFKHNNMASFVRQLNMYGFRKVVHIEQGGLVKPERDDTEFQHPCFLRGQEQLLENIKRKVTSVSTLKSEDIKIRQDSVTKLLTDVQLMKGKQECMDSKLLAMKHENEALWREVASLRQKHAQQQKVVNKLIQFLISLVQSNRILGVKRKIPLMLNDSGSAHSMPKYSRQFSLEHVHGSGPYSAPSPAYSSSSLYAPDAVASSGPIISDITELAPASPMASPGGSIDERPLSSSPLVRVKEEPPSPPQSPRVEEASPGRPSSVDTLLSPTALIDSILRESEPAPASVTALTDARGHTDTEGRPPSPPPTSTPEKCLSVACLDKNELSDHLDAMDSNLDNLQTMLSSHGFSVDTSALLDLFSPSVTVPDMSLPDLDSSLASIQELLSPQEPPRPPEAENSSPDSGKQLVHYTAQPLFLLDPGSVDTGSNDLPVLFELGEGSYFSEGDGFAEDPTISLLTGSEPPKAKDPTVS
Chain of ELF1 (P32519 whole entry): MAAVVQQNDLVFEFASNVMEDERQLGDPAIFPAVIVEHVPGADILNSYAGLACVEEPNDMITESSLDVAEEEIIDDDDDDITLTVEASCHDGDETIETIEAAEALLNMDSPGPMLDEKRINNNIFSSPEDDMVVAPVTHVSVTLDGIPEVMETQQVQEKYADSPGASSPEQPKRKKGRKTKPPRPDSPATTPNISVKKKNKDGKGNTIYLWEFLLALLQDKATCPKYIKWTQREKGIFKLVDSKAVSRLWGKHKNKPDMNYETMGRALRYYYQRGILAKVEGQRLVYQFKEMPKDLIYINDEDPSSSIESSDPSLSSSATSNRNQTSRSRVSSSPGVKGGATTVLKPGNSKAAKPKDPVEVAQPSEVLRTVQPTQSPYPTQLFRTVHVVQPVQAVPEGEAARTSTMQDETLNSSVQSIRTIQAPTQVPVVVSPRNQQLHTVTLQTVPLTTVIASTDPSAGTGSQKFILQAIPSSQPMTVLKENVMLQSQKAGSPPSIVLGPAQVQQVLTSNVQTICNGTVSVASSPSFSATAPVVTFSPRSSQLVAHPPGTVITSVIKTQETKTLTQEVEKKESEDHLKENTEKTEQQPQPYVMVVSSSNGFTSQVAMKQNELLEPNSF
Chain of ETV1 (P50549 whole entry): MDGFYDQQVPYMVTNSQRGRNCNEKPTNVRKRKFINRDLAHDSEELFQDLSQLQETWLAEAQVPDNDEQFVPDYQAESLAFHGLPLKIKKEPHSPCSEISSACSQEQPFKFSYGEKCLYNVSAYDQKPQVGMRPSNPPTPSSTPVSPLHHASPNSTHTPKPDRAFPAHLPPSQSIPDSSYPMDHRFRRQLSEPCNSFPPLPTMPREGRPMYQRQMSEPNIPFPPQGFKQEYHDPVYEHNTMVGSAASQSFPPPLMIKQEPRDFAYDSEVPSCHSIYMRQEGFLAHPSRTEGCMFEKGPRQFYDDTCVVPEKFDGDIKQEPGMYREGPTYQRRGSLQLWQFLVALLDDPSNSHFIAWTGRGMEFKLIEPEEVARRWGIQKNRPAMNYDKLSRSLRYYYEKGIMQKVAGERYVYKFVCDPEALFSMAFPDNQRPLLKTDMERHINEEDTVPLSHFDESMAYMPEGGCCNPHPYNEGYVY

Take CGAGTT: the binding signal is 1.16 fold enrichment (6-mer frequency, TF over GST control) in [1]; 1.1 fold enrichment (6-mer frequency, TF over GST control) in test [2]; 1.02 fold enrichment (6-mer frequency, TF over GST control) in test [3]; 1.16 fold enrichment (6-mer frequency, TF over GST control) in test [4]; 1.04 fold enrichment (6-mer frequency, TF over GST control) in test [5]; 1.09 fold enrichment (6-mer frequency, TF over GST control) in test [6]. Also, the binding signal in test [7] was 1.07 fold enrichment (6-mer frequency, TF over GST control); in test [8], 1.14 fold enrichment (6-mer frequency, TF over GST control); in test [9], 1.1 fold enrichment (6-mer frequency, TF over GST control); in test [10] it was 1.07 fold enrichment (6-mer frequency, TF over GST control); in test [11] it was 1.06 fold enrichment (6-mer frequency, TF over GST control); in test [12] it was 1.1 fold enrichment (6-mer frequency, TF over GST control). Also, the binding signal in [13] is 1.11 fold enrichment (6-mer frequency, TF over GST control); in test [14], 1.16 fold enrichment (6-mer frequency, TF over GST control); in [15], 1.04 fold enrichment (6-mer frequency, TF over GST control).

As to CGATGA, the binding signal in test [1] was 1.01 fold enrichment (6-mer frequency, TF over GST control); in test [2], 1.09 fold enrichment (6-mer frequency, TF over GST control); in [3], 1.05 fold enrichment (6-mer frequency, TF over GST control); in [4], 1.11 fold enrichment (6-mer frequency, TF over GST control); in test [5], 1.08 fold enrichment (6-mer frequency, TF over GST control); in test [6], 1.06 fold enrichment (6-mer frequency, TF over GST control). The binding signal was 1.01 fold enrichment (6-mer frequency, TF over GST control) in test [7]; 1.09 fold enrichment (6-mer frequency, TF over GST control) in test [8]; 1.05 fold enrichment (6-mer frequency, TF over GST control) in test [9]; 1.02 fold enrichment (6-mer frequency, TF over GST control) in [10]; 1.06 fold enrichment (6-mer frequency, TF over GST control) in [11]; 1.01 fold enrichment (6-mer frequency, TF over GST control) in test [12].
